Source: PubChem BioAssay (several laboratories)
In the library only some 2.5% were active in any assay of this set; here they are far more common.
Rce1 inhib – blocks yeast Ras-converting enzyme. Q03530. yeast membranes, quenched prenylated peptide cleavage fluorescence. calls only. hit rate 0.27% among 290,000. AID 2563;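 active = fall in fluorescence gain of 50% or more versus controls, with final raw signal at or below 3038400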;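 note: plate controls were neutral control wells for no effect and wells lacking membranes for full effect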
Target sequence (Q03530 whole entry, looked up): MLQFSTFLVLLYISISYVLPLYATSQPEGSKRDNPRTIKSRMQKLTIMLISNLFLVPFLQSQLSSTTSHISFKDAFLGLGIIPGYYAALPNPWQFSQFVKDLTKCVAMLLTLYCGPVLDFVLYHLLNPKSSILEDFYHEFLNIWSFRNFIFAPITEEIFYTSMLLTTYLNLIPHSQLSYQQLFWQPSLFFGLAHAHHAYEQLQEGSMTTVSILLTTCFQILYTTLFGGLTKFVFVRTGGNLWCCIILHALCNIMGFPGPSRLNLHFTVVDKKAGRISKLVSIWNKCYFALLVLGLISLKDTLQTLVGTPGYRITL
MEKK2 WT-MEK5 – raises or lowers MEK5 binding to wildtype human MEKK2 PB1 domain. Q9Y2U5. bead flow cytometry, Alexa488-MEK5 binding to MEKK2 WT; actives lie on both sides. binding response (% of control), % at 10 µM. hit rate 1.1% among 290,000; in the data active = binding response below about 67% or above about 130%
MEKK2mut PB1 HTS – signal of MEK5 binding to mutant human MEKK2 PB1 domain; percent response, % at 10 µM; bead flow cytometry, Alexa488-MEK5 binding to MEKK2 mutant; hit rate 0.35% among 290,000; in the data active = percent response above about 24%, passing the limit was not always enough
MEKK3 PB1 HTS – MEKK3-MEK5 PB1 interaction, increase or decrease; bead-based flow cytometry, Alexa488-MEK5 binding to MEKK3; actives lie on both sides; 0 = blocked by unlabeled MEK5, 100 = vehicle; AID 1529; binding response (% of control), % at 10 µM; hit rate 1.4% among 290,000;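 active = binding response more than 3 SD above or below the average of its plate-row segment, actives on both sides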;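 note: Alexa488 bead fluorescence after subtracting the streptavidin-only scavenger bead signal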
UBC13 polyUb – human UBC13 polyubiquitination inhibition | P61088 | UBC13 polyubiquitin chain formation, TR-FRET | inhibition, % at 20 µM | hit rate 0.47% among 330,000; in the data active = inhibition above about 45%, passing the limit was not always enough
Target sequence (P61088 whole entry, looked up): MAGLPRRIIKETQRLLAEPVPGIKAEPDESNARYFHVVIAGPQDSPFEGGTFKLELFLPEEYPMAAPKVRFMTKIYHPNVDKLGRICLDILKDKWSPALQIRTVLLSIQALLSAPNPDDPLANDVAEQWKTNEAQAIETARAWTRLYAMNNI
MEKK2wt confirm – raises or lowers MEK5 binding to wildtype human MEKK2, retest; hit rate 2.4% among 5,900; shares compounds with MEKK3 PB1 HTS; binding response (% of control), % at 10 µM; bead flow cytometry, Alexa488-MEK5 binding to MEKK2 WT; actives lie on both sides; in the data active = binding response below about 16% or above about 210%; inactive = in between
MEKK2mut-MEK5 – signal of MEK5 binding to mutant human MEKK2, retest | percent response, % at 10 µM | shares compounds with MEKK3 PB1 HTS | hit rate 2% among 5,900 | bead flow cytometry, Alexa488-MEK5 binding to MEKK2 mutant; in the data active = percent response mostly above about 71%, no sharp cut-off; inactive = mostly below about 38%;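 note: higher means compound restores mutant binding toward wildtype level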
MEKK3-MEK5 inh – confirmation of inhibitors of MEK5 binding to human MEKK3; shares compounds with MEKK3 PB1 HTS; bead flow cytometry, Alexa488-MEK5 binding to MEKK3; stronger effect = lower value; binding response (% of control), % at 10 µM; hit rate 1.8% among 5,900;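 active = binding response below 72% of control, or above a set upper limit, though filed actives all read lower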;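 note: 100% = DMSO only wells and 0% = binding blocked by excess unlabeled MEK5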
* marks the source's active call; other numbers are inactive results; [ ] = dose if it differs, or a comment.

What do the screens show for `CCN1CCN(c2cc(C(C)(C)C)nc3c(-c4ccccc4)c(C)nn23)CC1`?
Rce1 inhib: inactive; MEKK2 WT-MEK5: 147.0*; MEKK2mut PB1 HTS: 21.0; MEKK3 PB1 HTS: 104.0; UBC13 polyUb: 37.6; MEKK2wt confirm: 131.0; MEKK2mut-MEK5: 12.0; MEKK3-MEK5 inh: 103.0

Results for N#CCCN(Cc1ccncc1)C(=S)NC1CC2C=CC1C2 (stereo unspecified) ?
Rce1 inhib: inactive; MEKK2 WT-MEK5: 55.0; MEKK2mut PB1 HTS: -53.0; MEKK3 PB1 HTS: 47.0*[inhibitor]; UBC13 polyUb: 0.9; MEKK2wt confirm: 103.0; MEKK2mut-MEK5: 3.0; MEKK3-MEK5 inh: 102.0

How did COc1ccc(OC)c(-c2cc(C(F)(F)F)c3c(n2)sc2c(O)cc(=O)[nH]c23)c1 do in these assays?
Rce1 inhib: inactive; MEKK2 WT-MEK5: 91.0; MEKK2mut PB1 HTS: -1.0; MEKK3 PB1 HTS: 69.0*[inhibitor]; UBC13 polyUb: -2.4; MEKK2wt confirm: 87.0; MEKK2mut-MEK5: -9.0; MEKK3-MEK5 inh: 91.0

Results for Cc1ccc(S(=O)(=O)N(C)CC(=O)NCc2ccncc2)cc1 ?
MEKK2 WT-MEK5: 83.0; MEKK2mut PB1 HTS: -10.0; MEKK3 PB1 HTS: 77.0; UBC13 polyUb: 2.3

Results for COc1cc(NC(=O)c2cc(C)nc3ccccc23)cc(OC)c1OC ?
Rce1 inhib: inactive; MEKK2 WT-MEK5: 122.0; MEKK2mut PB1 HTS: 10.0; MEKK3 PB1 HTS: 142.0*; UBC13 polyUb: 1.0; MEKK2wt confirm: 110.0; MEKK2mut-MEK5: 6.0; MEKK3-MEK5 inh: 105.0

What do the screens show for `O=C(O)/C=C/c1ccc2ccccc2n1`?
Rce1 inhib: inactive; MEKK2 WT-MEK5: 97.0; MEKK2mut PB1 HTS: -2.0; MEKK3 PB1 HTS: 100.0; UBC13 polyUb: -9.4

How did CN(CCS(=O)(=O)c1ccc(Cl)cc1)Cc1cccnc1 do in these assays?
Rce1 inhib: inactive; MEKK2 WT-MEK5: 119.0; MEKK2mut PB1 HTS: 29.0; MEKK3 PB1 HTS: 138.0*; UBC13 polyUb: 1.6; MEKK2wt confirm: 100.0; MEKK2mut-MEK5: -1.0; MEKK3-MEK5 inh: 101.0

How did CCCCn1c(-c2ccc(Cl)c(Cl)c2)nc2cc3[nH]c(=O)c(C(C)C)nc3cc21 do in these assays?
Rce1 inhib: inactive; MEKK2 WT-MEK5: 83.0; MEKK2mut PB1 HTS: 0.0; MEKK3 PB1 HTS: 97.0; UBC13 polyUb: -21.6

How did Fc1ccc(NC(=S)NCc2cccnc2)cc1 do in these assays?
Rce1 inhib: inactive; MEKK2 WT-MEK5: 56.0; MEKK2mut PB1 HTS: -14.0; MEKK3 PB1 HTS: 47.0*[inhibitor]; UBC13 polyUb: 5.5; MEKK2wt confirm: 103.0; MEKK2mut-MEK5: -3.0; MEKK3-MEK5 inh: 102.0

What do the screens show for `CCn1c(SCC(=O)c2ccc(NC(C)=O)c(OC)c2)nnc1-c1ccc(NS(C)(=O)=O)cc1`?
Rce1 inhib: inactive; MEKK2 WT-MEK5: 102.0; MEKK2mut PB1 HTS: -1.0; MEKK3 PB1 HTS: 105.0; UBC13 polyUb: -7.2

How did CC(=O)OCCNc1cc(SCc2ccco2)c2nonc2c1[N+](=O)[O-] do in these assays?
Rce1 inhib: inactive; MEKK2 WT-MEK5: 113.0; MEKK2mut PB1 HTS: 1.0; MEKK3 PB1 HTS: 146.0*; MEKK2wt confirm: 107.0; MEKK2mut-MEK5: 6.0; MEKK3-MEK5 inh: 106.0

Results for CCNCC(=O)N1c2ccccc2CCc2ccc(NC(=O)OC(C)C)cc21 ?
Rce1 inhib: inactive; MEKK2 WT-MEK5: 137.0*; MEKK2mut PB1 HTS: 7.0; MEKK3 PB1 HTS: 106.0; UBC13 polyUb: 7.3; MEKK2wt confirm: 127.0; MEKK2mut-MEK5: 18.0; MEKK3-MEK5 inh: 106.0

What do the screens show for `S=C(NCc1ccco1)N1CCN(c2ccc(Cl)cc2)CC1`?
Rce1 inhib: inactive; MEKK2 WT-MEK5: 100.0; MEKK2mut PB1 HTS: 1.0; MEKK3 PB1 HTS: 98.0; UBC13 polyUb: -1.4

How did CN=C1SC(CC(=O)Nc2ccccc2F)C(=O)N1C (stereo unspecified) do in these assays?
Rce1 inhib: inactive; MEKK2 WT-MEK5: 104.0; MEKK2mut PB1 HTS: 11.0; MEKK3 PB1 HTS: 106.0; UBC13 polyUb: 3.5

What do the screens show for `C/C(CC(=O)N(C(C)C)C(C)C)=N\NC(=O)c1ccccc1Br`?
Rce1 inhib: inactive; MEKK2 WT-MEK5: 100.0; MEKK2mut PB1 HTS: -1.0; MEKK3 PB1 HTS: 102.0; UBC13 polyUb: 6.3

How did COC(=O)C(=NNc1c(C)n(C)n(-c2ccccc2)c1=O)C(=O)OC do in these assays?
Rce1 inhib: inactive; MEKK2 WT-MEK5: 112.0; MEKK2mut PB1 HTS: 1.0; MEKK3 PB1 HTS: 141.0*; UBC13 polyUb: -21.8; MEKK2wt confirm: 72.0; MEKK2mut-MEK5: -16.0; MEKK3-MEK5 inh: 74.0

Results for CCNc1ccc2noc3c2c1C(=O)c1ccccc1-3 ?
Rce1 inhib: inactive; MEKK2 WT-MEK5: 30.0*[inhibitor]; MEKK2mut PB1 HTS: 1.0; MEKK3 PB1 HTS: 32.0*[inhibitor]; UBC13 polyUb: inactive; MEKK2wt confirm: 52.0; MEKK2mut-MEK5: -14.0; MEKK3-MEK5 inh: 56.0*

How did CCOC(=O)c1[nH]c2ccccc2c1NC(=O)C1CCCCC1 do in these assays?
Rce1 inhib: inactive; MEKK2 WT-MEK5: 83.0; MEKK2mut PB1 HTS: -12.0; MEKK3 PB1 HTS: 76.0*[inhibitor]; UBC13 polyUb: -8.3; MEKK2wt confirm: 99.0; MEKK2mut-MEK5: -4.0; MEKK3-MEK5 inh: 101.0

Results for Cc1cccc(-c2cc3nc(C)cc(NCCCN(C)C)n3n2)c1 ?
Rce1 inhib: inactive; MEKK2 WT-MEK5: 99.0; MEKK2mut PB1 HTS: -1.0; MEKK3 PB1 HTS: 87.0; UBC13 polyUb: 14.7

Results for O=C(NCCN1CCCCC1)c1cc(COc2c(F)cccc2F)on1 ?
Rce1 inhib: inactive; MEKK2 WT-MEK5: 102.0; MEKK2mut PB1 HTS: -7.0; MEKK3 PB1 HTS: 100.0; UBC13 polyUb: -1.1

How did O=C(Nc1ccc2ccccc2c1)c1cc(F)c(F)cc1Cl do in these assays?
Rce1 inhib: inactive; MEKK2 WT-MEK5: 107.0; MEKK2mut PB1 HTS: 6.0; MEKK3 PB1 HTS: 105.0; UBC13 polyUb: 0.7

How did COc1ccc2c(-c3ccccc3)cc(SCC(N)=O)nc2c1 do in these assays?
Rce1 inhib: inactive; MEKK2 WT-MEK5: 9.0*[inhibitor]; MEKK2mut PB1 HTS: 115.0*; MEKK3 PB1 HTS: 105.0; UBC13 polyUb: -0.7; MEKK2wt confirm: 101.0; MEKK2mut-MEK5: -1.0; MEKK3-MEK5 inh: 99.0
